Results published in PubChem BioAssay.
Active and inactive are the calls of the source.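 The calls were made as follows: active = inhibition at or above 50% at 10 µM; inactive = inhibition below 50%.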

Test: inhibitors of Sendai virus-induced IRF3 signaling, primary screen, TLR/RLR signaling modifier project, cell-based, Sendai virus stimulus, luciferase, 10K MLSCN set (AID 602276);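 also: firefly luciferase from ISG56 promoter only with Renilla not read in this screen; 0% = Sendai virus plus DMSO and 100% = medium plus DMSO without virus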
Settings: HEK293 RL24 IRF3 luciferase reporter, at 10 µM, hits give high values

| Compound | inhibition |
| --- | --- |
| Cn1cnc2cc(NC(=O)c3ccc(Cl)cc3)ccc21 | -39.3% (inactive) |
| CC(=O)NCC(=O)N(Cc1ccco1)C1(C(=O)NC2CCCCC2)CCCCC1 | 9.16% (inactive) |
| COc1ccc2[nH]c(=O)c(CN(Cc3cccs3)S(=O)(=O)c3cccc4nsnc34)cc2c1 | 8.33% (inactive) |
| Cc1ccc2oc(=O)c3cnn(CC(=O)NCCC(C)C)c3c2c1 | 7.61% (inactive) |
| CC12CCC(C(=O)N3CCCCC3)(CC1=O)C2(C)C (centres undefined) | 10.9% (inactive) |
| CC1(C)CC(=O)C=C(Nc2ccc(OCC(F)(F)C(F)F)cc2)C1 | -8.49% (inactive) |
| Cc1cc(C)cc(-n2nnc(C(=O)NCc3ccco3)c2N)c1 | -5.79% (inactive) |
| CC(C)Oc1ccc(N2CC(C(=O)Nc3ccccc3F)CC2=O)cc1 (centres undefined) | 4.3% (inactive) |
| O=C(Nc1nccs1)c1cccc(NC(=O)C2CC2)c1 | 2.3% (inactive) |
| CCOc1ccccc1C(=O)Nc1nnc(CC)s1 | -6.19% (inactive) |
| COc1ccc(C(=O)N2CCN(S(=O)(=O)c3cc(Cl)ccc3OC)CC2)cc1 | 16.1% (inactive) |
| [N-]=[N+]=CC(=O)CC(c1ccccc1)N1C(=O)c2ccccc2C1=O (centres undefined) | -5% (inactive) |
| O=C(O)c1c(Cl)c(Cl)c(Cl)c(Cl)c1C(=O)N1CCOCC1 | 7.47% (inactive) |
| CCOc1ccccc1OCC(=O)NCc1ccco1 | 11.5% (inactive) |
| CC1CCN(Cc2ccc(NC(=O)C3CCN(c4nnc(-n5cccc5)s4)CC3)cc2)CC1 | 10.3% (inactive) |
| Cc1cc(Oc2ccc(Cl)cc2)nc(-c2ccccc2O)n1 | 3.04% (inactive) |
| C=C(C)Cn1c(N2CCN(CC)CC2)nc2c1c(=O)[nH]c(=O)n2C | 2.55% (inactive) |
| CCOCCc1nnc(NC(=O)c2ccc(OC)c(OC)c2)s1 | 14.1% (inactive) |
| COc1cc(CN2CCN(C(=O)CC(C)C)CC2)cc(OC)c1O | 5.89% (inactive) |
| c1ccc2c(c1)sc1nnnn12 | 18% (inactive) |

| Compound | inhibition |
| --- | --- |
| COC(=O)c1cc(Br)c(=O)n(-c2ccc(OC)cc2)c1 | 12.6% (inactive) |
| COc1cc(C(=O)N2CCC(NC(=O)C(Cc3ccc(C)cc3)NC(C)=O)CC2)cc(OC)c1OC (centres undefined) | 1.73% (inactive) |
| Cc1ccccc1NS(=O)(=O)c1cc(S(C)(=O)=O)ccc1Cl | -5.83% (inactive) |
| COc1ccccc1OCCOc1ccccc1/C=N/n1cnnc1 | -3.21% (inactive) |
| CCc1nnc(NC(=O)CSc2nnc3scc(-c4ccc(C)cc4)n23)s1 | 14.5% (inactive) |
| Cn1c(/C=N/n2cnnc2)nc2ccccc21 | 6.17% (inactive) |
| CC1CN(C(=O)c2cc3cc(Cl)cc(Cl)c3oc2=O)CC(C)O1 (centres undefined) | 11.6% (inactive) |
| C=CCOc1nc2c(c(=O)n(C)c(=O)n2C)n1C | 6.05% (inactive) |
| CCOc1cccc(C(=O)N(Cc2ccco2)C2CCS(=O)(=O)C2)c1 (centres undefined) | 11.5% (inactive) |
| Cn1c(COc2ccc(Cl)cc2)nnc1SCC(=O)NC1CCCCC1 | -9.58% (inactive) |
| Cc1cccc2cc(COC(=O)C(C)(C)C)c(=O)[nH]c12 | 10.9% (inactive) |
| Cc1cccc(-c2c3c(=O)n(C)c(=O)n(C)c3cn2-c2ccc(O)cc2)c1 | 6.51% (inactive) |
| Cc1ccc(CN2C(=O)CCC2C(=O)NCCCN2CCC(C)CC2)cc1 (centres undefined) | 14.7% (inactive) |
| Cc1cccc(Nc2nc(N)nc(CN3CCC(C(N)=O)CC3)n2)c1C | -22.9% (inactive) |
| COc1cc(OC)nc(NC(=O)CSc2nc3ccccc3o2)n1 | 12.8% (inactive) |
| CCCC(c1nnnn1Cc1ccc(OC)cc1)N1CCN(c2ccccc2OC)CC1 (centres undefined) | 10.6% (inactive) |
| COc1cccc(N2CCN(Cc3nc(N)nc(Nc4ccccc4)n3)CC2)c1 | 0.669% (inactive) |
| Cc1nc2ccc(Br)cn2c1NC(C)(C)C | -1.2% (inactive) |
| O=C(Nc1ccc(Cl)c(C(F)(F)F)c1)N1CCCC(O)C1 (centres undefined) | 1.7% (inactive) |
